Source: the supplement of paper PMC7530171
Counter-ions that a name gives are not always drawn. ± gives the standard deviation.

System: THP-1 macrophages infected with Mycobacterium tuberculosis H37Rv
Test: intracellular M.tb growth inhibition relative to DMSO (0) and 4 uM bedaquiline (100); higher = stronger inhibition of intracellular bacterial growth
Conditions: 10 µM; 4 days
Description: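 OICR kinase inhibitor library screened in duplicate at 10 uM against THP-1 macrophages (PMA-differentiated) infected with M. tuberculosis H37Rv-pTEC27 (tdTomato RFP), 4 days at 37 C. Rows with complete host cell loss (placeholder inhibition 0, cell loss 100) were removed.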

| Compound | intracellular M.tb growth inhibition [%] |
| --- | --- |
| COc1ccc(Cl)cc1NC(=O)Nc1cc(C)nc2ccccc12 | 59.1 ± 9.6 |
| CN(C)CCOc1ccc(-c2nc(-c3ccncc3)c(-c3ccc4c(c3)CC/C4=N\O)[nH]2)cc1 | 35.2 ± 75 |
| NC(=O)Nc1cc(-c2cccc(F)c2)sc1C(=O)N[C@H]1CCCNC1 | -218 ± 310 |
| COc1cc(CCc2cc(NC(=O)c3ccc(N4CC(C)NC(C)C4)cc3)n[nH]2)cc(OC)c1 (stereo not given) | -216 ± 180 |
| Cc1[nH]c(/C=C2\C(=O)Nc3cc(-c4ccccc4)ccc32)c(C)c1CCC(=O)O | -5.41 ± 25 |
| c1cc(OCCN2CCCCC2)cc(-c2n[nH]c3ccc(-c4nnc[nH]4)cc23)c1 | -65.3 ± 120 |
| Nc1cc(C(F)(F)F)c(-c2cc(N3CCOCC3)nc(N3CCOCC3)n2)cn1 | -76.8 ± 110 |
| Cc1cc(Nc2cc(C)c(C#N)c(NC(C)CCCC(C)(C)O)n2)n[nH]1 (stereo not given) [TC-A 2317 hydrochloride] | -257 ± 200 |
| Cn1cc(-c2ccc3nnc(C(F)(F)c4ccc5ncccc5c4)n3n2)cn1 | -109 ± 120 |
| CC(C)(C)n1nc(-c2cccc3ccccc23)c2c(N)ncnc21 [1-Naphthyl PP1] | 21.2 ± 3.2 |
| COc1cc(Nc2ncc(F)c(Nc3ccc4c(n3)NC(=O)C(C)(C)O4)n2)cc(OC)c1OC | -164 ± 230 |
| Cn1cc(C2=C(c3ccc(Cl)cc3Cl)C(=O)NC2=O)c2ccccc21 | -108 ± 200 |
| COc1cccc2cc(-c3nc([C@H]4CC[C@H](C(=O)O)CC4)n4ncnc(N)c34)[nH]c12 [OSI-027 hydrochloride] | -318 ± 370 |
| O=C(Nc1cccc(Nc2ncc(Br)c(NCCc3cnc[nH]3)n2)c1)N1CCCC1 | -256 ± 330 |
| CCn1c(-c2nonc2N)nc2c(C#CC(C)(C)O)ncc(OC[C@H]3CCCNC3)c21 | -124 ± 170 |
| COc1nccc(-c2c(-c3ccc(F)cc3)ncn2C2CCC(O)CC2)n1 (stereo not given) | 1.01 ± 15 |
| C[C@@H](Oc1cc(-n2cnc3ccc(CN4CCN(C)CC4)cc32)sc1C(N)=O)c1ccccc1C(F)(F)F | -31.9 ± 42 |
| Cc1cccc(-c2[nH]c(C(C)(C)C)nc2-c2ccc3c(c2)OCO3)n1 | -67.3 ± 53 |
| O=c1cc(N2CCOCC2)oc2c1ccc1ccccc12 | 19.8 ± 4.3 |
| CO[C@H]1C[C@@H]2CC[C@@H](C)[C@@](O)(O2)C(=O)C(=O)N2CCCC[C@H]2C(=O)O[C@H]([C@H](C)C[C@@H]2CC[C@@H](O)[C@H](OC)C2)CC(=O)[C@H](C)/C=C(\C)[C@@H](O)[C@@H](OC)C(=O)[C@H](C)C[C@H](C)/C=C/C=C/C=C/1C [Rapamycin] | 15.9 ± 11 |

| Compound | intracellular M.tb growth inhibition [%] |
| --- | --- |
| CN(C)Cc1cccc(N=C(c2ccccc2)c2c(O)[nH]c3cc(C(=O)N(C)C)ccc23)c1 | -213 ± 320 |
| C[C@@]1(C(=O)Nc2ccc(F)nc2)CCCN1c1nc(Nc2cc(C3CC3)n[nH]2)c2cccn2n1 | -265 ± 70 |
| N#C/C(=C\c1ccc(O)c(O)c1)C(=O)Nc1ccccc1 | -35.4 ± 5.2 |
| CCN(CC)CCCCNc1ncc2cc(-c3cc(OC)cc(OC)c3)c(NC(=O)NC(C)(C)C)nc2n1 | 34.4 ± 29 |
| Oc1cccc(-c2nc(N3CCOCC3)c3oc4ncccc4c3n2)c1 | -62.7 ± 17 |
| O=c1[nH]ccc2c(S(=O)(=O)N3CCCNCC3)cccc12 [HA 1100 hydrochloride] | -142 ± 180 |
| COc1cc2ncnc(Nc3cccc(Cl)c3)c2cc1OC [Tyrphostin AG 1478 mesylate] | 2.11 ± 14 |
| Nc1nccc(-c2c(-c3ccc(F)cc3)ncn2C2CCCCC2)n1 | 42.4 ± 13 |
| Fc1ccc(Cl)cc1-c1nc(Nc2ccncc2)c2nccnc2n1 | 36.5 ± 10 |
| Cc1c[nH]c(/C=C2\C(=O)Nc3ccccc32)c1CCC(=O)O | 27.3 ± 23 |
| Cc1ccccc1C(=O)c1ccc(Nc2ccc(Br)cc2N)cc1Cl | 20.1 ± 14 |
| c1ccc(-c2[nH]ncc2-c2ccnc3ccccc23)nc1 | 2.68 ± 17 |
| CNC(=O)c1ccccc1Sc1ccc2c(/C=C/c3ccccn3)n[nH]c2c1 [Axitinib] | 33.9 ± 1.6 |
| COc1cccc(-c2cc(=O)c3ccccc3o2)c1N | 27.4 ± 15 |
| COc1cc(/C=C(\C#N)C(N)=O)cc(CSc2nc3ccccc3s2)c1O | 21 ± 6.4 |
| CN1CCC(Nc2ncc3ncnc(Nc4ccc(F)c(Cl)c4)c3n2)CC1 [BIBX 1382 dihydrochloride] | 64.2 ± 13 |
| CCOc1cc2ncc(C#N)c(Nc3ccc(OCc4ccccn4)c(Cl)c3)c2cc1NC(=O)/C=C/CN(C)C [Neratinib] | -146 ± 210 |
| O=C1C(Cl)=C(NCCN2CCOCC2)C(=O)c2ncccc21 | -3.64 ± 5.1 |
| Nc1ncnc(Nc2ccc(OCc3ccccc3)c(Cl)c2)c1/C=N/OCCN1CCOCC1 | 55.9 ± 12 |
| CN(C)c1cc2c(Nc3ccc4c(cnn4Cc4ccccc4)c3)ncnc2cn1 | 43.5 ± 9.2 |
